# Counter-ions that a name gives are not always drawn.
# Test system: HL-1
# Test: relative cell viability (CellTiter-Glo) vs DMSO control (% of DMSO control); higher = more viable cells
# In short: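 HL-1 mouse atrial cardiomyocytes were seeded into 384-well plates at 1000 cells per well along with compounds at 40, 200, 1000 or 5000 nM in 0.01% DMSO. After one day, the cells were moved to a hypoxic workstation (1% O2) for 48 h and then reoxygenated for 24 h in a normal incubator, while others remained in normoxia for the same period. Cell viability was measured by CellTiter-Glo luminescence and normalised to vehicle-treated control cells.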
# [1] = oxygen condition: hypoxia 48 h (1% O2) + reoxygenation 24 h, 40 nM
# [2] = oxygen condition: hypoxia 48 h (1% O2) + reoxygenation 24 h, 200 nM
# [3] = oxygen condition: hypoxia 48 h (1% O2) + reoxygenation 24 h, 1000 nM
# [4] = oxygen condition: hypoxia 48 h (1% O2) + reoxygenation 24 h, 5000 nM
# [5] = oxygen condition: normoxia 72 h, 40 nM
# [6] = oxygen condition: normoxia 72 h, 200 nM
# [7] = oxygen condition: normoxia 72 h, 1000 nM
# [8] = oxygen condition: normoxia 72 h, 5000 nM
SMILES,relative cell viability [1],relative cell viability [2],relative cell viability [3],relative cell viability [4],relative cell viability [5],relative cell viability [6],relative cell viability [7],relative cell viability [8]
C[N+](C)(C)C[C@H](O)CC(=O)[O-] [L-carnitine],102,104,103,113,101,107,102,107
CC[C@]1(O)C[C@H]2CN(CCc3c([nH]c4ccccc34)[C@@](C(=O)OC)(c3cc4c(cc3OC)N(C=O)[C@H]3[C@@](O)(C(=O)OC)[C@H](OC(C)=O)[C@]5(CC)C=CCN6CC[C@]43[C@@H]65)C2)C1 [Vincristine],38.3,40.4,44.4,42,32.5,29.1,32.3,41.1
O=S(=O)(O)c1cc(O)ccc1O [Ethamsylate],105,101,105,109,96.6,101,96.8,107
CCN(CC)C(=O)C1(c2ccccc2)CC1CN (stereo unspecified) [Milnacipran HCl],107,108,105,118,107,101,106,109
O=C(O)C1(C(=O)O)CCC1.[NH2-].[NH2-].[Pt+2] [Carboplatin],110,109,95.3,112,100,106,108,119
CCOC(=O)[C@H](CCc1ccccc1)N[C@@H](C)C(=O)N1CCC[C@H]1C(=O)O [Enalapril maleate],101,101,103,105,98.5,103,99.2,99
COCCCOc1cc(C[C@@H](C[C@H](N)[C@@H](O)C[C@H](C(=O)NCC(C)(C)C(N)=O)C(C)C)C(C)C)ccc1OC [Aliskiren hemifumarate],94.1,97.2,92.3,107,95.9,102,101,107
CC1(C)[C@@H](OC(=O)CCC(=O)O)CC[C@]2(C)[C@H]3C(=O)C=C4[C@@H]5C[C@@](C)(C(=O)O)CC[C@]5(C)CC[C@@]4(C)[C@]3(C)CC[C@@H]12 [Carbenoxolone Sodium],94.3,103,100,108,93.6,102,102,107
CCC(NC(C)C)C(O)c1ccc(O)c(O)c1 (stereo unspecified) [Isoetharine Mesylate],98.5,96.3,95.5,106,95.4,107,78.7,111
CS(=O)(=O)CCNCc1ccc(-c2ccc3ncnc(Nc4ccc(OCc5cccc(F)c5)c(Cl)c4)c3c2)o1 [Lapatinib Ditosylate],107,116,116,84.4,107,115,122,61.7
O=C(CCCN1CCN(c2ccccn2)CC1)c1ccc(F)cc1 [Azaperone],107,104,102,103,102,107,110,111
N=C(N)NC(=N)NCCc1ccccc1 [Phenformin hydrochloride],101,95.3,99.6,74.1,101,103,104,71.8
CCOC(=O)[C@H](CCc1ccccc1)N[C@H]1CCc2ccccc2N(CC(=O)O)C1=O [Benazepril hydrochloride],102,102,103,109,101,109,108,109
C[C@H]1c2cccc(O)c2C(=O)C2=C(O)[C@]3(O)C(=O)C(C(N)=O)=C(O)[C@@H](N(C)C)[C@@H]3[C@@H](O)[C@@H]21 [Doxycycline HCl],102,104,105,107,105,106,95.6,92.9
CN(C)CCC(c1ccccc1)c1ccccn1 (stereo unspecified) [Pheniramine Maleate],102,103,104,117,105,101,104,113
CC(C)C[C@H](NC(=O)[C@H](Cc1ccccc1)NC(=O)c1cnccn1)B(O)O [Bortezomib],10.4,10,8.52,4.58,12.9,10.5,6.82,4.44
CC1Cc2ccccc2N1NC(=O)c1ccc(Cl)c(S(N)(=O)=O)c1 (stereo unspecified) [Indapamide],106,104,110,114,105,102,106,121
Cc1nc(Nc2ncc(C(=O)Nc3c(C)cccc3Cl)s2)cc(N2CCN(CCO)CC2)n1 [Dasatinib],71.8,87.1,80.2,90.2,85.9,88.5,82.1,89.2
CN(C)CCOc1ccc(/C(=C(/CCCl)c2ccccc2)c2ccccc2)cc1 [Toremifene Citrate],104,103,108,108,103,99.5,105,108

SMILES,relative cell viability [1],relative cell viability [2],relative cell viability [3],relative cell viability [4],relative cell viability [5],relative cell viability [6],relative cell viability [7],relative cell viability [8]
C#C[C@]1(O)CC[C@H]2[C@@H]3CCC4=CC(=O)CC[C@@H]4[C@H]3CC[C@@]21CC [Levonorgestrel],110,115,104,112,107,104,111,111
Cc1ccc(C(=O)C(C)CN2CCCCC2)cc1 (stereo unspecified) [Tolperisone HCl],107,107,109,108,107,114,81.5,111
C=C1c2cccc(O)c2C(=O)C2=C(O)[C@]3(O)C(=O)C(C(N)=O)=C(O)[C@@H](N(C)C)[C@@H]3[C@@H](O)[C@H]12 [Methacycline hydrochloride],98.1,99.7,107,109,102,105,103,99.7
CCC[C@H](N[C@@H](C)C(=O)N1[C@H](C(=O)O)C[C@@H]2CCCC[C@@H]21)C(=O)OCC [Perindopril Erbumine],110,81,107,115,109,111,111,114
CC(=O)[C@H]1CC[C@H]2[C@@H]3C=CC4=CC(=O)CC[C@@]4(C)[C@@H]3CC[C@]12C [Dydrogesterone],97.1,99,106,105,100,98.8,96.7,105
Nc1nc2[nH]cnc2c(=S)[nH]1 [Thioguanine],97.1,79.2,65.6,24.5,82.9,75.5,64,22.5
CC(C)CC(N)=O [Isovaleramide],96.1,91.3,96.4,112,96.3,90.2,87.8,104
COC(=O)N[C@H](C(=O)N[C@@H](Cc1ccccc1)[C@@H](O)CN(Cc1ccc(-c2ccccn2)cc1)NC(=O)[C@@H](NC(=O)OC)C(C)(C)C)C(C)(C)C [Atazanavir sulfate],104,101,105,108,101,97,98.5,116
C[C@@]12C[C@@]3(O)O[C@@H](O1)[C@]1(COC(=O)c4ccccc4)[C@H]3C[C@@]12O[C@@H]1O[C@H](CO)[C@@H](O)[C@H](O)[C@H]1O [Paeoniflorin],106,102,108,118,107,111,109,118
CC(=O)O[C@@]12CO[C@@H]1C[C@H](O)[C@@]1(C)C(=O)[C@H](O)C3=C(C)[C@@H](OC(=O)[C@H](O)[C@@H](NC(=O)OC(C)(C)C)c4ccccc4)C[C@@](O)([C@@H](OC(=O)c4ccccc4)[C@H]21)C3(C)C [Docetaxel],26.9,24.1,27.2,29.3,19.3,23,22.6,23.6
CN(Cc1ccc(C(C)(C)C)cc1)Cc1cccc2ccccc12 [Butenafine HCl],98.1,104,106,109,104,100,106,110
COC(=O)[C@@H]1CC2=CC(=O)CC[C@]2(C)[C@@]23O[C@@H]2C[C@@]2(C)[C@@H](CC[C@@]24CCC(=O)O4)[C@H]13 [Eplerenone],102,103,101,103,107,107,108,104
CC#CCn1c(N2CCC[C@@H](N)C2)nc2c1c(=O)n(Cc1nc(C)c3ccccc3n1)c(=O)n2C [Linagliptin],96.7,103,104,105,106,105,107,106
CCC[C@@H]1C[C@@H](C(=O)N[C@@H]([C@H]2O[C@H](SC)[C@H](O)[C@@H](O)[C@H]2O)[C@H](C)Cl)N(C)C1 [Clindamycin hydrochloride],98.5,93.8,91.3,102,102,98,100,86.2
CN1C[C@@H]2C[C@H]1CN2c1cc2c(cc1F)c(=O)c(C(=O)O)cn2C1CC1 [Danofloxacin Mesylate],106,104,111,108,111,101,103,107
CC[C@]1(O)C[C@@H]2CN(CCc3c([nH]c4ccccc34)[C@@](C(=O)OC)(c3cc4c(cc3OC)N(C)[C@H]3[C@@](O)(C(=O)OC)[C@H](OC(C)=O)[C@]5(CC)C=CCN6CC[C@]43[C@@H]65)C2)C1 [Vinblastine],35.3,41.6,43.5,37.2,28,32.3,36,35.9
Cc1ccc(C(=O)c2cc(O)c(O)c([N+](=O)[O-])c2)cc1 [Tolcapone],101,100,103,116,98.4,102,103,113
CCOc1cc(N)c(Cl)cc1C(=O)NCC1CN(Cc2ccc(F)cc2)CCO1 (stereo unspecified) [Mosapride citrate],105,106,104,104,104,109,103,109
